Screens from PubChem.
HPGD inh = inhibitors of human 15-hydroxyprostaglandin dehydrogenase (HPGD). hit rate 4.3% among 150,000. Potency, µM, for inactives: at the top dose activity change, negative = inhibition, hits mostly inhibitors. P15428. purified HPGD, NADH fluorescence kinetic, PGE2 substrate; also: potency is read from the fitted curve at half-maximal effect
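NADH formation kinetics: reaction with 30 uM PGE2 and 1 mM NAD+ (final), 20 nM enzyme, Tris-HCl pH 8 with Tween 20, after 15 min compound preincubation at room temperature. Fluorescence change, last versus first of five reads.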
PNC inhibitor = perinucleolar compartment assembly inhibition; activity change (PNC), negative = inhibition, % at 10 µM; hit rate 3.1% among 140,000; PC3M PTB-GFP, PNC prevalence imaging, 16 h; hits give low values; AID 2417;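 active = readout at or below -70, meaning at least 70% loss of cells showing the perinucleolar compartment, a nuclear body marking cancer cells; inconclusive = readout between -30 and a set limit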;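 also: plate controls were DMSO wells for no effect and camptothecin positive control wells for full effect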
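Compounds are pinned in duplicate onto adhered PC3M cells stably expressing GFP-tagged PTB and incubated 16 h at 37 C. Cells are then fixed, nuclei stained with Hoechst, and PNC-positive cells counted.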
ALDH1A1 inh = inhibitors of human aldehyde dehydrogenase 1A1. hit rate 7.3% among 220,000. Purified ALDH1A1, NADH fluorescence, propionaldehyde substrate. Potency, µM (titrated, usually from 75.3 µM), inactives show at the highest dose activity, negative = inhibition, usual class: inhibitors;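 also: potency is read from the fitted curve at half-maximal effect; plate controls were no enzyme wells and a reference inhibitor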
Target sequence (P00352 whole entry, looked up): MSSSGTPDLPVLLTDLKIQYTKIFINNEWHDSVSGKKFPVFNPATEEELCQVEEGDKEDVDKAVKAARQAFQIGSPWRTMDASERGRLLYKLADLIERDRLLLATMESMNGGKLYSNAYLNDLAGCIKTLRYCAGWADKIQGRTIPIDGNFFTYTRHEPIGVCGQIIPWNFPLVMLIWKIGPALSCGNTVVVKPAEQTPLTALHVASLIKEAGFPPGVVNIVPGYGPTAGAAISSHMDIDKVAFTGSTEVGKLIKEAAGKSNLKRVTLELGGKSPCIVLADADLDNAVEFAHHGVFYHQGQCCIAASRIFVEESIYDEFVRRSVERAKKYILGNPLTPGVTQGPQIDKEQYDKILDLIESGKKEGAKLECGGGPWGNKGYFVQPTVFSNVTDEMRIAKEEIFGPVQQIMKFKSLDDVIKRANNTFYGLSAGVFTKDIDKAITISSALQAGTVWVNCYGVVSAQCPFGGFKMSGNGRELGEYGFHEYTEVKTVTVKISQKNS
An asterisk follows results filed as active; ? = inconclusive; / = not tested or not shown; [ ] = another dose, or the depositor's remark. An excerpt weighted towards active compounds, which were near 11% of everything screened. Unless noted, calls follow the shape of the dose curve; as a rule, active = well fitted inhibition curve with a large enough effect (not every such curve was filed as active); inconclusive = small, poorly fitted or top-dose-only effect, or another doubt; inactive = no such curve, though single readings can be large or run the other way. Unless noted, % is scaled to controls: 0 for no effect and ±100 for the full control effect.

SMILES	HPGD inh	PNC inhibitor	ALDH1A1 inh
CCCCCC(=O)OC(CN1CCCCC1)CN1CCCC1=O (stereo unspecified)	-16.6%	10.1	1.2%
CCN(C(=O)CSc1nnc(-c2ccccc2)n1C)C1CCS(=O)(=O)C1 (stereo unspecified)	/	/	-3.5%
S=c1[nH]nc(-c2cc(-c3ccco3)[nH]n2)n1-c1cccc2ccccc12	11.2µM*	?	?
Cc1ccc(-c2noc(CCC(=O)N3CCCC3)n2)cc1	25.1µM*	?	0.1%
Cc1occc(=O)c1OC(=O)Nc1ccccc1	-5.8%	-1.6	-3.9%
Cc1ccc(S(=O)(=O)CCC(=O)Nc2ccc3c(c2)OCO3)cc1	-15.0%	?	-14.1%
Cc1noc(C)c1C(=O)NNc1ccc(C(C)C)cc1	/	/	11.2µM*
O=C1[C@@H]2[C@H]3[C@H](O)[C@H](O)C/C(=N/OCc4ccccc4)[C@@H]3CC[C@H]2C(=O)N1c1ccc(F)cc1F	/	/	-1.4%[13.5 µM]
O=C(COc1ccc(Cl)cc1Cl)NC(=O)N1CCCCC1	15.8µM*	-22.7	4.0%
Cc1cc(C(=O)CSc2nnc(-c3cccs3)o2)c(C)n1-c1ccccc1	-17.4%	-15.4	-11.5%
CCOC(=O)C1=C(c2ccccc2)NC(=O)NC1c1ccc(O)c(OCC)c1 (stereo unspecified)	/	/	-10.8%
CCN(CC)Cc1c(O)ccc2c(-c3ccccc3)cc(=O)oc12	?	-118.3*	?
c1ccc(Cn2nnc3c(NCCN4CCOCC4)ncnc32)cc1	-25.5%	-13.8	?
COc1ccccc1CC(NC(C)=O)C(=O)NC1CCN(c2nnnn2-c2ccccc2)CC1 (stereo unspecified)	-11.8%	-25.5	5.62µM*
COc1ccccc1CCNCc1ccc(OC)c(OCc2ccccc2)c1	-8.5%	?	-12.4%
O=C(COc1ccc2ccccc2c1)NCCNC(=O)COc1ccc2ccccc2c1	-11.9%	15.0	-2.9%
Cc1noc(C)c1-c1nccc(Nc2ccc(F)cc2)n1	/	/	-11.8%
COc1ccc(Cl)cc1NC(=O)N1CCN(C2CCCCC2)CC1	-6.1%	-88.2*	-2.2%
CC(C)(C)c1cnnn1-c1ccc(NC(=O)c2ccc3c(c2)OCO3)cc1	-26.3%	3.2	11.9µM*
COc1cc2c(cc1NC(=O)c1ccc(C(C)(C)C)cc1)CCCC2	?	9.8	?
COCCn1c(=O)c(-c2cn(C)c3ccccc23)nc2cnc(Oc3cccc(Cl)c3)nc21	/	/	-0.1%
O=C1CCC/C1=C/Nc1ccc(Cl)cc1	/	/	-4.8%
O=C(CN1C(=O)C2CC=CCC2C1=O)NCC(=O)Nc1ccc(F)c(F)c1F (stereo unspecified)	/	/	-5.0%
Cc1cnc(C(=O)Nc2ccc(C(=O)N(C)C3CCCCC3)cc2)cn1	12.6µM*	-21.0	9.2%
CSc1nc(NC(C)=O)nc(C)c1Br	-6.2%	52.3	22.7%
SMILES	HPGD inh	PNC inhibitor	ALDH1A1 inh
O=C(Cn1nnc(-c2ccccc2-n2cnnn2)n1)NCc1ccccc1	-16.3%	-23.4	10µM*
COc1ccc(C(=O)N2CCC3(CC2)CN(c2ccccc2)C3)cc1	-6.7%	/	-15.9%
COc1ccccc1C(=O)NC(=S)NNC(=O)c1sc2ccccc2c1Cl	31.6µM*	?	-5.0%
Cn1c(-c2sccc2OCc2ccccc2)n[nH]c1=S	?	12.6	?
Cc1ccccc1-n1c(C)cc(/C=N/NC(=O)c2ccncc2)c1C	-17.4%	-3.3	31.6µM*
Cc1ccc(/C=C/C(=O)Nc2nn[nH]n2)o1	-27.1%	0.3	?
NC(=NCCc1ccccc1)NS(=O)(=O)c1ccccc1	-3.2%	?	14.5%
COc1ccc2[nH]cc(CCNc3ncncc3-c3ccoc3)c2c1	/	/	-7.4%
Cc1nc(C(F)(F)F)c(C(=O)N/N=C(\N)c2cccnc2)s1	/	/	-7.0%
CCCOc1ccc(-c2csc(NC(=O)CN3C(=O)CCC3=O)n2)cc1	-10.3%	?	-6.9%
CN1C[C@@H]2C(c3ccc(C(F)(F)F)cc3)C3(c4cccnc4)CC2(C3)[C@H]1c1ccccc1 (stereo partly specified)	-12.0%	/	1.4%
COc1ccc(C(=O)N(c2ccc(OC)cc2)S(=O)(=O)c2cccs2)cc1	-11.9%	27.9	5.01µM*
Cc1cc(NC(=O)c2ccoc2C)no1	?	-14.0	?
C[C@@H](C(=O)O)/C(=C/c1ccc2c(c1)OCO2)C(=O)O	-11.0%	/	5.8%[13.5 µM]
